In the library only some 2% were active in any assay of this set; here they are far more common.
A3A deaminase: blocks human APOBEC3A ssDNA deamination; P31941; AID 493011; inhibition, % at 20 µM; hit rate 0.41% among 330,000; recombinant A3A, FAM/TAMRA ssDNA deamination fluorescence;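 active = at least 40% inhibition at 20 µM here, with at most 30% in a related deaminase screen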;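 note: plate controls were A3A with DMSO for no effect and wells lacking A3A enzyme for full effect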
Target sequence (P31941 whole entry, looked up): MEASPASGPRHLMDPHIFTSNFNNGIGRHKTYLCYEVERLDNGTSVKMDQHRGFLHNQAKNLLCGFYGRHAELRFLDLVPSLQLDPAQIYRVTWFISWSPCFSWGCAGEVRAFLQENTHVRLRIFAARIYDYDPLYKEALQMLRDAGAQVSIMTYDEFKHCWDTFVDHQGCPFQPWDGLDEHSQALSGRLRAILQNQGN
CTSL1 counter: blocks F. hepatica cathepsin L1 in PFM18AAP counter-screen; recombinant F. hepatica cathepsin L1, Z-Leu-Arg-MCA fluorescence; inhibition, % at 5.96 µM; hit rate 0.49% among 300,000; AID 1906;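 active = inhibition above the mean of all tested compounds plus 3 SD, set per screening campaign, cut at about 17% in these data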;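 note: 0% = plate median of test compound wells and 100% = 1 µM Z-Phe-Ala-diazomethylketone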
NALP1 yeast inh: blocks the NALP1 inflammasome reconstituted in yeast. inhibition, % at 10 µM. S. cerevisiae NALP1/ASC/caspase-1 growth, X-gal OD620, 72 h. AID 2071. hit rate 0.61% among 280,000; in the data active = inhibition mostly above about 24%, no sharp cut-off; inactive = mostly below about 32%
sPLA2-III inh: Inhibits HGIII-sPLA2 liposome hydrolysis, primary screen | Q9NZ20 | QFRET BODIPY PC-A2 liposome hydrolysis, fluorescence | inhibition, % at 12.2 µM | hit rate 0.56% among 370,000 | AID 743126;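 active = inhibition above mean plus 3 SD of compounds lying within the high and low control bounds, cut at about 19% in these data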;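 note: 0% = median of test compound wells and 100% = no enzyme DMSO wells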
Target sequence (Q9NZ20 whole entry, looked up): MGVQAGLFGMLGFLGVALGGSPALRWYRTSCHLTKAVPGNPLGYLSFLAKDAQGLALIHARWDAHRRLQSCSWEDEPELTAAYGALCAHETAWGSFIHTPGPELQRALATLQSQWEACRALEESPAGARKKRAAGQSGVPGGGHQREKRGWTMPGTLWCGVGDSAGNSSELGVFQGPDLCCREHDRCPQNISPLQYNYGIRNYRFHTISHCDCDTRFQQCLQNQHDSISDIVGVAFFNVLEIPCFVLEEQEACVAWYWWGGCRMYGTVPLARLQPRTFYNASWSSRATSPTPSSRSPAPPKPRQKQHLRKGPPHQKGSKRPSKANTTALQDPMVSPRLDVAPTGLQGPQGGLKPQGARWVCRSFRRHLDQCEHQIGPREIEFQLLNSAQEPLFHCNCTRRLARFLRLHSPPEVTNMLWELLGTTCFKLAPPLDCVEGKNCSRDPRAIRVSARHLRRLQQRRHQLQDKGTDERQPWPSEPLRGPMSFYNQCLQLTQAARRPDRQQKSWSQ
A3G deaminase: APOBEC3G (human) deaminase inhibition; inhibition, % at 20 µM; hit rate 0.28% among 330,000; recombinant A3G, ssDNA deamination FAM/TAMRA fluorescence; Q9HC16;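 active = inhibition of at least 40% at 20 µM, with no more than 30% in the related APOBEC3A deaminase screen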;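 note: plate controls were DMSO wells with A3G for no effect and wells lacking A3G enzyme for full effect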
A3A conf: confirmation of human APOBEC3A DNA deaminase inhibitors. shares compounds with A3A deaminase. recombinant A3A, ssDNA deaminase UDG fluorescence assay. inhibition, % at 20 µM. hit rate 63% among 1,400. AID 493151;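 active = inhibition reaching a set limit, 80% of the first screen's cutoff, at 20 µM in any replicate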;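 note: plate controls were DMSO wells with A3A for no effect and wells lacking A3A enzyme for full effect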
UDG ctr A3A: counter-screen for APOBEC3A inhibitors: UDG | shares compounds with A3A deaminase | UDG counterscreen, FAM/TAMRA uracil oligo fluorescence | inhibition, % at 20 µM | 1,000 tested, under 10 active; call rule not given here
* = called active by the depositor; / = no result given.

SMILES | A3A deaminase | CTSL1 counter | NALP1 yeast inh | sPLA2-III inh | A3G deaminase | A3A conf | UDG ctr A3A
CCc1nnc(NC(=O)c2c(-c3ccccc3)noc2C)s1 | -3 | -2 | 20 | 5 | -12 | / | /
COC(=O)c1cc(C(c2ccccc2O)C2CCC(C)(C)O2)n2ccccc12 (stereo not given) | / | / | / | 2 | / | / | /
Cc1c(NC(=O)c2cc(-n3cnnc3)ccc2Cl)cccc1-c1nc2ccccc2o1 | 46* | -2 | 4 | 0 | 25 | 64* | -2
Fc1ccc(C2=Nc3cccc4cccc(c34)N2)cc1 | -2 | 2 | 4 | 9 | -5 | / | /
Cc1ccc(OCCn2c(Br)nc3c2c(=O)n(C)c(=O)n3C)cc1 | -1 | -1 | 10 | -4 | -5 | / | /
COc1ccc(CNCC#Cc2ccccc2)c(OC)c1 | / | / | / | 9 | / | / | /
C[n+]1c(/C=C/c2ccc3c(c2)OCO3)ccc2ccccc21 | 86* | -1 | 2 | 0 | 20 | 87* | -2
COc1cc2c(cc1NC(=O)CSc1nnc(COc3ccccc3)n1Cc1ccco1)oc1ccccc12 | / | / | / | 0 | / | / | /
O=C(CSc1nnc(NC(=O)c2ccc3c(c2)OCO3)s1)NCc1ccco1 | 88* | 0 | -13 | -5 | -3 | -2 | 2
COc1ccc(-c2noc(CSc3nc(-c4ccccc4)cc(=O)[nH]3)n2)cc1 | 56* | -1 | 40* | / | 14 | 22 | /
C[n+]1cnc(-c2ccccc2)cc1-c1ccccc1 | 45* | -3 | 12 | 1 | 29 | 62* | 0
CC(=O)Nc1n[nH]c(=S)s1 | / | / | / | 7 | / | / | /
O=C(CN1C(=O)NC2(CCSC2)C1=O)NCc1ccccc1 (stereo not given) | 84* | -3 | -11 | -2 | -9 | -6 | -2
COc1ccccc1OCCSc1nnc(CNC(=O)c2ccco2)n1C | 48* | -3 | 14 | 1 | 6 | 27 | /
CCOC(=O)N1C2CCC(C2)N1C(=O)OCC | / | / | / | -2 | / | / | /
Cc1ccccc1Cn1cc(CN2[C@@H](CC(C)C)COc3cc(Br)ccc3S2(=O)=O)nn1 | / | / | / | 0 | / | / | /
CC1=CC(C)(C)[N+](C)(C)c2ccc(C)cc21 | 45* | -3 | -1 | 11 | 12 | 71* | 0
O=C(Nc1ccccc1F)c1ccc(CSc2ncccn2)cc1 | 70* | 2 | 6 | 4 | 12 | 55* | -3
COc1ccccc1/C=C/C=N/n1c(-c2cc(C)[nH]n2)n[nH]c1=S | 0 | 4 | 7 | 8 | 36 | / | /
O=C(Nc1ccc(N2CCCCCC2)cc1)c1ccccc1Cl | 3 | 7 | 11 | 16 | -2 | / | /
COc1ccc2c(/C=C/c3cc[n+](C)cc3)c[nH]c2c1 | 45* | 5 | 16 | -1 | 12 | 61* | 3
CCN(CC)c1ccc(/C=C/c2ccc3ccc(OC)cc3[n+]2CC)cc1 | 75* | 0 | 11 | 15 | 26 | 84* | 0
O=C1C=C(O)CC(c2ccco2)C1 (stereo not given) | 46* | -6 | 11 | -10 | 13 | 53* | -4
O=C(O)c1cccc(S(=O)(=O)NCC(=O)N2CCN(c3ccccn3)CC2)c1 | / | / | / | 1 | / | / | /
COc1cccc(C(=O)NC(=S)Nc2ccccc2N2CCCCC2)c1 | -2 | -4 | 8 | 0 | 1 | / | /
SMILES | A3A deaminase | CTSL1 counter | NALP1 yeast inh | sPLA2-III inh | A3G deaminase | A3A conf | UDG ctr A3A
CC(=O)NC(CC(=O)NC1CCCCC1)c1ccccc1 (stereo not given) | 30 | -2 | 30 | 0 | -7 | / | /
CC(C)(C)OC(=O)C1[C@H](O)C=CC[C@H]1S(=O)c1ccccc1 (stereo not given in full) | / | / | / | 8 | / | / | /
COc1ccccc1NC(=O)COC(=O)c1cc2c(s1)CCC2 | 56* | / | / | -13 | 6 | 46* | -1
Cc1ccc(-n2c(SCC(=O)Nc3ccccc3-c3ccccc3)nnc2-c2cccs2)cc1 | / | / | / | -8 | / | / | /
O=C1C=C(Nc2ccccc2)C(=O)c2ccccc21 | 65* | 2 | 1 | 10 | -8 | -1 | 3
CCN(C(=O)c1cc2c(=O)n3ccccc3nc2n1C)C1CCCCC1 | 2 | 6 | 13 | -3 | 13 | / | /
O=c1[nH]ncc2c3ccccc3n(Cc3ccccc3F)c12 | 43* | 3 | 6 | -5 | -8 | -6 | 1
O=C(Cc1ccc(Cl)cc1)NNC(=S)NC(=O)c1cccs1 | -2 | 1 | 16 | 15 | -2 | / | /
O=C(CSc1ncnc2nc[nH]c12)Nc1ccccc1C(F)(F)F | 57* | -5 | 5 | -12 | 25 | 39* | -4
COc1ccc2c(C=O)c[nH]c2c1 | 0 | 1 | 8 | -1 | 2 | / | /
COc1cccc(/C=N/NC(=S)Nc2cccnc2)c1 | -1 | 6 | -6 | 3 | 5 | / | /
Cc1ccc(NCN2C(=O)C3C4C=CC(C4)C3C2=O)cc1 (stereo not given) | 0 | 1 | -14 | -1 | -7 | / | /
N#C/C(=C\c1cn(-c2ccccc2)nc1-c1cccnc1)c1nnc2n1CCCCC2 | 43* | 3 | 0 | -5 | -3 | -1 | -2
CCOc1cc(/C=C/c2cccc[n+]2C)ccc1OCC(=O)Nc1ccc(C)cc1 | 87* | 2 | 2 | -2 | 22 | 74* | -2
Cc1nnc(SCc2cc(=O)[nH]c(/N=C(\N)Nc3ccccc3)n2)s1 | -6 | -2 | 19 | 0 | -3 | / | /
CCn1c(/C=C/N(C)c2ccccc2)[n+](CC)c2ccc(Cl)cc21 | 42* | 1 | 27 | 0 | 19 | 64* | -2
COc1cc(NC(=O)CSc2nnc3c(C)cc4cc(C)cc(C)c4n23)c(C(=O)O)cc1OC | -3 | -7 | 5 | 8 | -7 | / | /
N#Cc1ccccc1CN1C(=O)S/C(=C/c2cccn2-c2ccc(C(=O)O)cc2)C1=O | 44* | -1 | 12 | 0 | 14 | 25* | -3
O=C(CN(C(=O)c1ccccc1Cl)C1CCCCC1)Nc1ccc(Cl)c([N+](=O)[O-])c1 | -6 | 2 | 1 | 0 | -5 | / | /
CCN(CC)C(=O)Cn1cc(SCC(=O)NC2CCCC2)c2ccccc21 | -3 | 0 | 3 | 11 | -9 | / | /
O=C(OC12CCCN(C1)/C(=C/c1ccncc1)C2)c1ccc(Cl)cc1 (stereo not given) | / | / | / | -1 | / | / | /
CC(=O)Nc1nnc(SCC(=O)NCCOc2ccccc2)s1 | 57* | 0 | 4 | 9 | 26 | 63* | -2
COc1cc(NS(=O)(=O)c2ccc(NC(=S)NC(=O)/C=C/c3ccco3)cc2)ncn1 | 55* | / | 5 | -30 | 23 | 73* | -4

From PubChem BioAssay
